Rows were chosen to be rich in hits. Some 3.3% of all compounds tested hit in one or more screens of this group.
Mcl1 Bid PPI = disrupts binding of human Mcl-1 to Bid peptide | Q07820 | inhibition, % at 21.7 µM | TR-FRET Mcl-1/Bid-Dy647 peptide binding, 1536-well | actives 0.97% (n = 220,000);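 active means compounds that cut the binding signal by more than half at the single screening dose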;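 further: His-tagged Mcl-1 with europium anti-His antibody binding Bid BH3 peptide; 0% = Mcl-1 plus peptide wells and 100% = peptide-only wells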
Mcl-1 Bim block = inhibitors of Bim-Mcl-1 interaction, human; Q07820; Bead-based flow cytometry, Bim peptide-Mcl-1 binding; inhibition, % at 10 µM; actives 0.1% (n = 190,000); AID 1009; in the data active means inhibition above about 40%;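 further: 0% = no compound tracer wells and 100% = peptide blocker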
Mcl1-Noxa inh = disrupts binding of human Mcl-1 to Noxa peptide | inhibition, % at 21.7 µM | TR-FRET Mcl-1/Noxa peptide binding, 2 h | actives 1.5% (n = 220,000) | Q07820;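 active means compounds that cut the protein-peptide binding signal by more than 50% relative to plate controls in a single-dose test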;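 further: His-tagged Mcl-1 with rhodamine Noxa BH3 peptide and terbium anti-His antibody; 0% = Mcl-1 plus Noxa peptide wells and 100% = peptide-only wells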
p47phox inh = blocks human p47phox regulatory protein of NADPH oxidases | P14598 | p47phox/p22phox peptide binding, fluorescence polarization, 2 h | inhibition, % at 24.7 µM | actives 0.53% (n = 220,000);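 further: 0% = p47phox with labelled peptide and 100% = labelled peptide alone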
Target sequence (P14598 whole entry, looked up): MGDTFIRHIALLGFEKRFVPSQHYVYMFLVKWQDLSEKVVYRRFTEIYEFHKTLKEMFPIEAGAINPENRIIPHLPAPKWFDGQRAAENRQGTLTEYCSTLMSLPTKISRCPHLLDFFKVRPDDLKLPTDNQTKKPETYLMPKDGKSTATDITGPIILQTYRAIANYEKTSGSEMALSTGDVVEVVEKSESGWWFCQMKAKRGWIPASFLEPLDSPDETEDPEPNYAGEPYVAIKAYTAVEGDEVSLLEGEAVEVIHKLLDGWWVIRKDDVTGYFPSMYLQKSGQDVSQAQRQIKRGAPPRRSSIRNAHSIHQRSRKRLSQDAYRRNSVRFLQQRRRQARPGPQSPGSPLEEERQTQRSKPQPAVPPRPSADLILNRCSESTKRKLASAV
eIF4E-4G inh = blocks eIF4E binding to eIF4G | TR-FRET eIF4E-eIF4GI(517-606) binding, 2 h | actives 0.37% (n = 220,000) | P63073+Q04637 | inhibition, % at 21.7 µM;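 further: 0% = full FRET control wells and 100% = background wells lacking eIF4GI fragment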
14-3-3 Bad inh = disrupts binding of bovine 14-3-3 zeta to phospho-Bad peptide; P63103; TR-FRET 14-3-3zeta/Dy647-pBad peptide displacement, 1 h; inhibition, % at 21.7 µM; actives 0.71% (n = 220,000); AID 781;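 active means inhibition above about 70%, limit read from the data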;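 further: 0% = full 14-3-3 plus peptide FRET controls and 100% = background without 14-3-3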
Target sequence (P63103 whole entry, looked up): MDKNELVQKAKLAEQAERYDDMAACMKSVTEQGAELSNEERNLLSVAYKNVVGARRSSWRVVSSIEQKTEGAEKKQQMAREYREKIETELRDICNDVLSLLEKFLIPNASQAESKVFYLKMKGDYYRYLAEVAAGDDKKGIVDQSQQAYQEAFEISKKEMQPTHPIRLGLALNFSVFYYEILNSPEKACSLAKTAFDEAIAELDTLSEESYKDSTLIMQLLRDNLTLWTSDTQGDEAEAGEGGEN
Starred values were filed as active, the others as inactive; . = not tested or not shown.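 How the source made its calls, unless noted: active means inhibition above about 30% (limit read from the data); inactive means the rest.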

SMILES | Mcl1 Bid PPI | Mcl-1 Bim block | Mcl1-Noxa inh | p47phox inh | eIF4E-4G inh | 14-3-3 Bad inh
Nc1c(S(=O)(=O)c2ccccc2)c2nc3ccccc3nc2n1/N=C/c1ccco1 | 3.3 | 4.0 | 72.7* | -52.8 | -0.3 | -9.4
O=C(CN1CCOCC1)N/N=C/c1ccc(C(=O)O)cc1 | -32.2 | -2.0 | -10.0 | -2.4 | 3.5 | -15.4
CCOC(=O)Cn1c2ccc(OC)cc2c2nc3ccccc3nc21 | 58.9* | 3.0 | 25.8 | -1.8 | -33.1 | 34.9
Cc1[nH]c2ccccc2c1CN1CCc2ccccc2C1 | 51.1* | 0.0 | . | -23.6 | -1.0 | 54.6
N#Cc1c(NC(=O)CSc2ccccn2)oc(-c2ccccc2)c1-c1ccccc1 | 7.7 | -1.0 | 21.2 | -63.0 | 1.0 | -2.2
O=C(CCN1CCN(CCO)CC1)Nc1ccc(OCc2ccccc2)cc1 | 54.8* | -1.0 | 47.2 | -3.9 | 0.1 | 5.5
CCOc1ccc(-n2c(SCC(=O)Nc3ccccc3C)n[nH]c2=O)cc1 | 65.0* | -1.0 | -6.2 | -7.2 | -16.1 | 14.6
COc1ccc(CCNC(=O)CCc2ccc(S(=O)(=O)NCC(C)C)cc2)cc1OC | -45.4 | 1.0 | 5.1 | -0.1 | 0.5 | -4.4
CC(C)(C)n1nnnc1CN(Cc1ccco1)Cc1cc2cc3c(cc2[nH]c1=O)OCO3 | -10.7 | -3.0 | 34.6 | 1.7 | -13.0 | -15.4
COC(=O)CSc1nc2cc(OC)ccc2n1C | 19.9 | . | 12.5 | -12.2 | -0.1 | 5.9
CCN(CC)c1ccc(C(=O)OCC(=O)Nc2ccc3[nH]c(=O)[nH]c3c2)cc1 | -42.7 | 2.0 | 54.6* | -6.3 | 11.1 | 2.2
O=C(O)CSc1cc(C(=O)c2ccccc2O)cn2c(=O)c3c4c(sc3nc12)CCCC4 | 50.5* | . | 79.6* | -19.4 | 17.1 | 75.0*
COc1ccc(CN(C(=O)Cn2nnc(-c3ccc(C)o3)n2)C(C(=O)NCC2CCCO2)c2ccco2)cc1 (centres undefined) | -11.7 | -6.0 | -2.3 | 0.3 | 2.1 | -12.5
Nc1c(S(=O)(=O)c2cccs2)c2nc3ccccc3nc2n1/N=C/c1cccc(O)c1 | 6.3 | 20.0 | 72.8* | -48.4 | -40.1 | -5.4
CCOc1ccc(-c2nc(N)ncc2-c2ccccc2)c(O)c1 | 50.9* | -2.0 | 25.6 | -6.8 | -6.8 | 13.8
Cc1ccc(C(=O)Nc2ccccc2SCC2CSc3nc4ccccc4c(=O)n32)cc1 (centres undefined) | 52.8* | -1.0 | 5.8 | 1.3 | -4.5 | -3.0
Nc1ccc2c(c1)-c1ccccc1S(=O)(=O)N2 | -60.8 | 2.0 | 52.5* | 23.5 | -4.5 | -3.9
COC(=O)c1ccc2c(c1)NC(=O)C1CCCN21 (centres undefined) | -1.8 | -5.0 | 64.3* | -19.0 | 1.1 | -0.3
CN(C)CCCN(CCCN(C)C)C(=S)Nc1ccc(S(=O)(=O)N2CCOCC2)cc1 | -30.2 | . | 4.6 | -4.0 | 0.4 | 3.0
Cc1ccc(-c2cc(-c3ccc(C)o3)nc(N)c2C#N)cc1 | -26.6 | 37.0 | 42.5 | -14.0 | 11.7 | 9.1
Cc1[nH]ccc(=O)c1OCc1ccccc1 | -16.6 | -8.0 | 7.2 | 59.4* | -7.3 | 4.3
[O-][n+]1onc2c1CCC(=N/O)/C2=N\Nc1ccccc1 | -28.2 | . | 78.2* | -12.0 | 17.0 | 37.3
Fc1ccc(CCNC(=S)Nc2ccc(F)c(Cl)c2)cc1 | -65.8 | 0.0 | 10.6 | 1.0 | -5.3 | -13.4
CCc1nnc(NS(=O)(=O)c2ccc(N=CC3=C(O)CC(C)(C)CC3=O)cc2)s1 | -44.0 | 44.0* | -6.7 | -4.2 | 4.2 | 63.6
COc1ccc(NC(=S)N2CCN(C(=O)c3ccccc3)CC2)cc1 | -44.0 | 0.0 | -1.4 | -3.2 | -0.8 | -6.6
SMILES | Mcl1 Bid PPI | Mcl-1 Bim block | Mcl1-Noxa inh | p47phox inh | eIF4E-4G inh | 14-3-3 Bad inh
C#CCn1c(=O)cc(C)c2ccccc21 | 2.8 | -1.0 | 5.8 | 2.6 | 1.0 | 7.6
N#CCC(=O)c1sccc1-n1cccc1 | -28.7 | -1.0 | 17.5 | -42.5 | 3.2 | -18.4
CNc1ccc(Br)cc(C(=O)/C=C/c2ccc3c(c2)OCO3)c1=O | -21.9 | 8.0 | 67.7* | -1.6 | 0.1 | 68.3
Cc1ccc(Nc2cc(C)c3c(O)cccc3n2)cc1C | -25.0 | . | 53.8* | -10.0 | -0.3 | -1.2
COc1ccc(-c2nnc(SCC(=O)c3cc(C)n(Cc4cccs4)c3C)o2)cc1 | 37.4 | 0.0 | -96.4 | 4.7 | -21.9 | 74.7*
Cc1cccc2cc3c(N)c(C(=O)N4CCc5ccccc54)sc3nc12 | 4.4 | -2.0 | 46.9 | -66.8 | 1.1 | -7.1
OC(COC(c1ccccc1)c1ccccc1)CN1CCOCC1 (centres undefined) | -14.6 | -4.0 | 2.0 | 0.8 | -1.8 | -5.7
O=[N+]([O-])c1ccc(-c2ccc(/C=N/c3c(-c4ccco4)nc4ccccn34)o2)c(Cl)c1 | 56.8* | 6.0 | 62.1* | -5.7 | 3.2 | 10.0
COC(=O)C(=O)/C=C(\O)c1ccc(C)cc1 | -22.9 | -1.0 | 57.4* | -9.8 | 4.3 | 7.7
COc1ccc(CC(=O)Nc2nnc(C(C)C)s2)cc1 | -10.6 | 2.0 | -4.6 | -11.2 | 46.5* | -11.5
O=C1N=c2ccccc2=C1c1sc(Nc2ccc(O)cc2)nc1O | 49.8 | 1.0 | 83.0* | -77.4 | 37.3* | 82.9*
CCCC(=O)c1ccc(N2CCN(C(=O)OCC)CC2)c(F)c1 | -5.3 | -1.0 | -3.9 | -4.8 | 8.7 | 76.8*
O=[N+]([O-])c1ccc(-c2cn(-c3ccccc3)c(=S)[nH]2)cc1 | -16.7 | -7.0 | 33.8 | -5.7 | 2.0 | -1.7
CC1CCCN(C(=O)CSc2nnc(-c3ccncc3)n2C)C1 (centres undefined) | 6.3 | -28.0 | -5.0 | 6.5 | -4.6 | 2.3
Cc1ccc(-c2nn(C)c(=O)c3ccccc23)cc1CNC(=O)NC1CCCCC1 | -2.3 | . | -5.6 | -4.8 | 3.5 | 7.7
CCn1c(C)cc(/C=C2\NC(=O)N(CC(=O)Nc3cccc(C)c3)C2=O)c1C | 32.9 | 0.0 | 32.6 | 6.3 | -9.6 | 66.1
CCOc1ccc(-c2nc(N)ncc2-c2ccc(OC)cc2)c(O)c1 | -2.6 | 1.0 | 26.5 | -3.5 | 8.8 | -1.5
CN(C)S(=O)(=O)c1cccc(-c2nn(-c3ccccc3)cc2/C=C(\C#N)c2nc3ccccc3[nH]2)c1 | 5.2 | -3.0 | 3.9 | -100.2 | -0.7 | -5.2
CC(=O)N1N=C(N)SC1(C)C | -26.2 | 0.0 | 5.4 | -14.5 | 0.7 | -16.3
Cc1nn(-c2ccccc2)c2nc(C(Cl)(Cl)Cl)[nH]c(=O)c12 | 38.4 | . | 14.5 | -13.3 | 5.5 | 8.9
Cc1ccc(NC(=S)N(CCCN2CCCC2)Cc2cccn2Cc2ccc(Cl)cc2)cc1Cl | -2.8 | 0.0 | 4.7 | 34.9* | 5.2 | 24.6
CCN1C(=O)S/C(=C/c2ccc(Sc3nc4ccccc4[nH]3)o2)C1=O | -11.6 | -9.0 | 22.7 | -32.2 | -0.3 | -15.0
COc1ccc(CN2C(=O)c3cccnc3C2Nc2ccc(C)cc2)cc1 (centres undefined) | 11.6 | 0.0 | 20.3 | -17.1 | -1.5 | 28.2

Screens: PubChem, several laboratories
